According to ChEMBL document CHEMBL4513216, “Probing the Open Global Health Chemical Diversity Library for Multistage-Active Starting Points for Next-Generation Antimalarials” (ACS Infect Dis, 2020):
Hit rate of the full screen: of about 69,000 compounds, about 8,600 (12%) showed an effect of 50% or more. The list comes from a sample in which strong results are over-represented; it also holds similar structures and randomly drawn compounds.

Test system: Plasmodium berghei
Experiment: Screen against P. berghei liver stage (PbLuc), transformed with Luciferase, at 10uM
Type: functional, HepG2
Settings: tested at 10 uM

Row | SMILES | INHIBITION
1 | Cn1cc(CCC(=O)N2C[C@@H]3CC[C@H]2CN(Cc2cccnc2)C3)cn1 | 40.2%
2 | COc1cc2nc3n(c(=O)c2cc1OC)CCN(C(C)=O)CC3 | 21%
3 | CC(C)NC(=O)NCCCc1cccc(F)c1 | 12.2%
4 | Cc1ccc(S(=O)(=O)NC[C@H]2OC[C@@H](NCc3cccnc3)[C@@H]2O)cc1 | 57%
5 | COc1cc(N2CC3(CCN(c4ncccn4)C3)C2)ncn1 | 12.1%
6 | CN(C)[C@@H]1CCN(CC2CC2)[C@H]1Cc1cnn(C)c1 | 1.94%
7 | CC(=O)c1cnc(NCC2OCCc3ccccc32)nc1C (stereo not drawn) | 74.9%
8 | CCNc1ncc(C(=O)NC2CCc3ccccc3C2)cn1 (stereo not drawn) | 80.9%
9 | CC(C)(C)c1nnc(CNc2cc(F)ccc2OCC2CCCO2)o1 (stereo not drawn) | 35.5%
10 | Cc1cc(C)n(-c2ccc(C(=O)NCC(c3cccs3)N(C)C)cc2)n1 (stereo not drawn) | 30%
11 | CN(C)CCCNC(=O)c1ccc(N(C)S(C)(=O)=O)cc1Cl | 64.1%
12 | CC(C)OCCCN(Cc1ccncc1)Cc1cccc(F)c1 | 43.6%
13 | CC(NC(=O)CN1CCN(c2ccncc2Cl)CC1)c1ccco1 (stereo not drawn) | 71.3%
14 | COc1ccc(CN2CCCC(N3CCCC3)C2)cc1Cn1cncn1 (stereo not drawn) | 34.1%
15 | COc1ccc(OC)c(C2CCN(C(=O)CCc3n[nH]c(N)n3)C2)c1 (stereo not drawn) | -24%
16 | CN(C)CCN1C(=O)CCCC12CCCN(C(=O)c1cc[nH]n1)C2 (stereo not drawn) | 34.5%
17 | CCN1CCCC(CNC(=O)C2(c3cc(C)cc(C)c3)CCC2)C1 (stereo not drawn) | 51.1%
18 | Cc1cccc2c1nc1n2[C@@H](CNC(=O)C2CCOCC2)COC1 | 43.4%
19 | CN(C(=O)Cc1coc(-c2cccs2)n1)C1(C#N)CCC1 | 27.9%
20 | Cc1ccnc(CC(C)N(C)c2cc(CN)nc(C)n2)c1 (stereo not drawn) | 66.5%
21 | Cc1cnn(CCNCC(O)COc2ccc3ccccc3c2)c1 (stereo not drawn) | 17.4%
22 | CCOc1cc2c(cc1CN1CCC3(CC1)CNC(=O)C3)CCC2 | 39.4%
23 | CC(C(=O)NCc1ccnc(N(C)C)c1)n1cccn1 (stereo not drawn) | 49.4%
24 | Cn1cnnc1-c1ccnc(NCc2ccccc2)c1 | 57.7%
25 | Cc1nnc([C@@H]2CC[C@@H]3[C@@H](CCN3C3CCOCC3)O2)o1 | 60.3%

Row | SMILES | INHIBITION
26 | CC(NC(=O)NCc1ccccc1F)(C(=O)O)c1ccco1 (stereo not drawn) | 25.1%
27 | Cc1nccc(C(=O)N2CCCC2c2noc(C(C)C)n2)n1 (stereo not drawn) | 22.6%
28 | Cc1ccsc1-c1nc(CN(C)Cc2noc(C(C)C)n2)c(C)o1 | 30%
29 | CC(=O)N1CCc2c(nc(N(C)C)nc2NCc2cccs2)C1 | 61.9%
30 | CS(=O)(=O)N1CCO[C@@H]2CN(Cc3ccncc3)C[C@@H]2C1 | 18.5%
31 | CCc1n[nH]c(C2CN(C(=O)c3cnc(C)nc3CC)CCO2)n1 (stereo not drawn) | -49.5%
32 | CCc1ccc(CN2CC[C@H]3C[C@H](c4nnc(C)[nH]4)O[C@@H]3C2)o1 | -11.5%
33 | Cc1nc(N2CCC(CC(=O)N3CCCC3)CC2)c2cnn(C)c2n1 | 31.2%
34 | CC(=O)Nc1nc(C(=O)N2CCCC(n3nc(C)nc3C)C2)cs1 (stereo not drawn) | 53.9%
35 | CC(C)NC(=O)c1cc2c([nH]c1=O)CC(c1cccs1)CC2=O (stereo not drawn) | 62.3%
36 | O=C(c1ccncc1)N(CCO)Cc1cc(Br)ccc1F | 35.6%
37 | O=C(c1cscn1)N1CCC2(CN(Cc3nccs3)C2)C1 | 15.9%
38 | Cc1cccc(CN2CCc3ncnc(NC4CCC4)c3CC2)n1 | -24.8%
39 | Cc1noc(C)c1CC(=O)N1CCC(Nc2cccnn2)CC1 | 17.883%
40 | Cc1ccccc1-n1cc(-c2ccnc(N[C@@H](CO)C(C)C)n2)cn1 | 8.7%
41 | CNS(=O)(=O)c1ccc(CNC(=O)c2cccc(C)n2)cc1 | 37.4%
42 | O=C(Cc1ccsc1)N1CCC(c2n[nH]c3nccnc23)CC1 | -0.902%
43 | Cc1ncc(CNC(=O)CCc2c(C)noc2C)c(C2CCCN2C)n1 (stereo not drawn) | 4.08%
44 | CC(C)Cc1cc(NC(=O)c2ccncc2)n(C)n1 | 48.4%
45 | CCS(=O)(=O)CCNc1nc(C2CCCC2)nc2c1cnn2C | 1.93%
46 | CC(NC(=O)NCc1c(F)cccc1Cl)(C(=O)O)c1ccco1 (stereo not drawn) | 14.1%
47 | CCOc1ncccc1NC(=O)NC1CCN(S(C)(=O)=O)CC1 | 44.8%
48 | CN(Cc1noc(C(C)(C)C)n1)CC1CCN(CCO)CC1 | 37.5%
49 | Cc1cccc(CNC2CC(=O)N(Cc3cccc(F)c3)C2)c1 (stereo not drawn) | 13.87%
50 | CCN(CCO)Cc1cn(-c2cccc(F)c2)nc1-c1ccc(C)o1 | 25.7%

Row | SMILES | INHIBITION
51 | CS(=O)(=O)N1CCCC(Cc2ccnc(Nc3ccccn3)c2)C1 (stereo not drawn) | 12.7%
52 | Cc1nn(C)c(C)c1C1CCCN1C(=O)c1cnc2onc(C)c2c1 (stereo not drawn) | -2.53%
53 | O=c1cc(Cn2ccnc2)nc2n1CCCN(S(=O)(=O)C1CC1)C2 | -10.2%
54 | O=C(c1c[nH]c(=O)[nH]1)N1CCc2ccccc21 | 90.7%
55 | Cc1ncc(-c2ccnc(N3CCN(C)CC3)n2)c(-c2cccnc2)n1 | 21.9%
56 | Cc1nc(CN(C)C2CCN(Cc3cccc4c3OCCO4)C2)no1 (stereo not drawn) | 29.4%
57 | Cn1cccc1C(=O)N1CC2(CCN(C(=O)c3cccnc3)C2)C1 | 32.1%
58 | CCN(CC1CN(CCc2ccccn2)CCO1)c1cccnn1 (stereo not drawn) | -14.2%
59 | COC(C(=O)N1CCCN(Cc2cscn2)CC1)c1ccccc1 (stereo not drawn) | 54.3%
60 | Cc1nc(CN(C)C2CCN(Cc3ccc4c(c3)CCC4)C2)no1 (stereo not drawn) | 31.3%
61 | NC(=O)[C@H]1CCCN(c2nccc(-c3ccncc3)n2)C1 | 10%
62 | N#CC1(C(=O)N2CCN(Cc3cscn3)CC2)CCCCC1 | 25.6%
63 | CC(C)Cc1cn(C2CCN(C(C)CC3CC3)CC2)nn1 (stereo not drawn) | -129%
64 | Cc1ccc(C(NC(=O)CCCN2CCCCC2)C(=O)O)cc1 (stereo not drawn) | -18.9%
65 | Cc1cnn(CCNCc2nc(-c3ccccn3)no2)c1 | -50.5%
66 | Cc1ccccc1CSc1nc(N)cc(N2CC[C@@H](O)C2)n1 | 42.1%
67 | COCC1CN(S(=O)(=O)N(C)C)Cc2ncn(CC3CC3)c21 (stereo not drawn) | 5.56%
68 | Cc1nnsc1CN1C[C@@H]2CC[C@H]1CN(Cc1ccccn1)C2 | -15.3%
69 | COc1coc(CN2CCCC(CCc3c(F)cccc3F)C2)cc1=O (stereo not drawn) | 56.3%
70 | Cc1cc(N2CCOCC2)ccc1NC(C)c1nc(C(C)(C)C)no1 (stereo not drawn) | 14.9%
71 | c1cc2c(cc1CN1CC[C@H]3CO[C@H](CN4CCCC4)[C@H]3C1)OCO2 | 10.5%
72 | COCCc1noc(CN(C)c2nc(C)cc(C)n2)n1 | 47.6%
73 | O=C(NCCNc1ncccn1)C1CCCC1 | 26.4%
74 | COc1ccc(C2c3c(N)nc(SC)nc3N=C3CCCC(=O)C32)cc1 (stereo not drawn) | 21.7%
75 | CCn1cc(CN2CCCN(C(=O)c3ccoc3C)CC2)cn1 | -19.9%

Row | SMILES | INHIBITION
76 | Cc1nc(C)c(CN2CCC(N(C)Cc3noc(C4CC4)n3)C2)s1 (stereo not drawn) | -19.9%
77 | CNC(=O)[C@@H]1COC[C@H]2CN(C(=O)c3ccc(OC)cc3)C[C@H]21 | -2.03%
78 | CCOCC(=O)Nc1nccn1Cc1ccc(Br)cc1 | 45.2%
79 | COc1ncnc2c1CCN(Cc1nccs1)CC2 | -20.1%
80 | COc1cccc(CCC(=O)N2CCN(Cc3noc(C)n3)CC2)c1 | -30.7%
81 | O=C(CC1CC1)N1Cc2nccn2CC(COc2cccnc2)C1 (stereo not drawn) | 13.5%
82 | CC(C)OCc1nn(CC2CC2)c2c1CN(Cc1ccco1)CC2 | -107%
83 | O=C(c1cnccn1)N1CCC2(CC1)C(=O)NCC2c1ccccc1 (stereo not drawn) | 49.7%
84 | COc1ccc2c(c1)C(=O)NC1(CC2)CCN(Cc2ccccn2)C1 (stereo not drawn) | 17.9%
85 | COCCN1CCC2(CC1)CC(c1cccnc1)C(=O)N2C (stereo not drawn) | 26.5%
86 | CN(C)C[C@]12COC[C@H]1CN(C(=O)CCc1ccccc1)C2 | 6.66%
87 | Cc1ccc(S(=O)(=O)NC(=O)CCOCc2ccccc2)s1 | 36.3%
88 | O=C(c1cccnc1O)N1CCN(CCc2cccs2)CC1 | 20.45%
89 | Cc1nc([C@H]2C[C@@H]3CCN(Cc4scnc4C)C[C@H]3O2)no1 | 88%
90 | COCCN1C(=O)CO[C@H]2CN(Cc3ccccc3Cl)C[C@@H]21 | 63.4%
91 | Cc1cc(C(=O)N2CCCC(C)C2)ccc1NCC(=O)N1CCOCC1 (stereo not drawn) | -47.6%
92 | COc1cccc(CN2CCc3nc4ccsc4c(=O)n3CC2)c1 | 54.4%
93 | CCN1CCN(C(=O)c2[nH]c3ccccc3c2Cl)[C@H]2CS(=O)(=O)C[C@H]21 | -9.87%
94 | Cc1ccccc1OCCN1CCCC(c2cc(C(N)=O)[nH]n2)C1 (stereo not drawn) | 23.5%
95 | CN(C)CCN(C)c1ccc(-c2nc(COc3ccccc3)no2)cn1 | 41.3%
96 | CN(CCc1noc(C2CC2)n1)C(=O)C1(N2CCCC2)CCCC1 | 10.7%
97 | N#Cc1ccc(OC2CCN(C(=O)c3cncc(Br)c3)CC2)nc1 | 54.5%
98 | Cc1ccc(CN2CCCn3nnc(COCCN(C)C)c3C2)s1 | 54.8%
